Data taken from publication PMC5700166.
Residue numbers refer to the chain shown, from its start.

Columns and labels:
Experiment in all cases: protein-binding microarray (PBM); PBM: ~300 nM protein, 6 mM HEPES pH 7.8, 80 mM KCl, 0.5 mM EDTA, 0.5 mM EGTA, 6% glycerol, 35 ng/ul poly-dIdC, 1% milk, 1 h, room temperature; Ap Aiptasia and Nv Nematostella (sea anemones) / Co Capsaspora / Aq Amphimedon (sponge) / Dm Drosophila / Hu human; RHD is the Rel homology domain; high values mean tight binding
Conditions in all cases: dsDNA, one strand shown
[1] = target: T1, GST-Ap-NF-kB RHD (Exaiptasia pallida (Aiptasia), UniProt A0A913YAJ5 2-422)
T1 sequence: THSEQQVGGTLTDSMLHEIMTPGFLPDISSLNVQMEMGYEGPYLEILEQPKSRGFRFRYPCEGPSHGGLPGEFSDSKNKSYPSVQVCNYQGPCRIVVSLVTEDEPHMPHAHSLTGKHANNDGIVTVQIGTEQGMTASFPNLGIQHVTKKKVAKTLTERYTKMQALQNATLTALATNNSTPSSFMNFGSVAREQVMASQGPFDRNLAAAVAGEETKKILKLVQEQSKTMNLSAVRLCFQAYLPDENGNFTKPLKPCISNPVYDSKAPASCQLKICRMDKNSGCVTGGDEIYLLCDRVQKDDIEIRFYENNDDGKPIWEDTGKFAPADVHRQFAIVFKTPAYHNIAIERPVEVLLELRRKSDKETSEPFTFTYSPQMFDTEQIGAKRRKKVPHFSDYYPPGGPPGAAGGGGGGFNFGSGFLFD

[2] = target: T2, GST-Nv-NF-kB (Cys allele) (Nematostella vectensis, UniProt E5G601 2-411)
T2 sequence: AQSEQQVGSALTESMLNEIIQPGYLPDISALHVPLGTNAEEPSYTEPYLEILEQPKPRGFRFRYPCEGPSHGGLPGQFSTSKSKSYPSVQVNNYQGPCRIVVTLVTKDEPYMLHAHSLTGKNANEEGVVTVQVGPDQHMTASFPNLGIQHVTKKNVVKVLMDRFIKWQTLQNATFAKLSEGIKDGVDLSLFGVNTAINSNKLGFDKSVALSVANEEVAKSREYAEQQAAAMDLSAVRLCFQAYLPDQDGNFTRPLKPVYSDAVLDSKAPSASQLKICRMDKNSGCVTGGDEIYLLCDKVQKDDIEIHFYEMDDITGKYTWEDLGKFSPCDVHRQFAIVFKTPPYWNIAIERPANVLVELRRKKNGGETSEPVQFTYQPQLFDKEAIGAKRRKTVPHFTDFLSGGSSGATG

[3] = target: T3, GST-Nv-NF-kB (Ser allele) (Nematostella vectensis, UniProt A7UNT2 2-411)
T3 sequence: T2 sequence with Q21R, C66S, S207N, E215Q, V217A, E225K, A268E, D399E

[4] = target: T4, GST-Co-NF-kB (Capsaspora owczarzaki, UniProt F1ARL5 200-546)
T4 sequence: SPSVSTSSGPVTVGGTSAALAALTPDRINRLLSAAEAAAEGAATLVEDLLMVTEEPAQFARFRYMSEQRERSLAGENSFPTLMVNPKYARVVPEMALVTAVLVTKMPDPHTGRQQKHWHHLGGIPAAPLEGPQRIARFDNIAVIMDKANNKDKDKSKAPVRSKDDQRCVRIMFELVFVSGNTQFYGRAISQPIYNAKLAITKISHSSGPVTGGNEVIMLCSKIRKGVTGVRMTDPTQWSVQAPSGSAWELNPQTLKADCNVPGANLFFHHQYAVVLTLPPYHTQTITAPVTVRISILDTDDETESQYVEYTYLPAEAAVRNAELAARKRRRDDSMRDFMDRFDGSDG

[5] = target: T5, GST-Dm-Relish (Drosophila melanogaster, UniProt Q94527 99-473)
T5 sequence: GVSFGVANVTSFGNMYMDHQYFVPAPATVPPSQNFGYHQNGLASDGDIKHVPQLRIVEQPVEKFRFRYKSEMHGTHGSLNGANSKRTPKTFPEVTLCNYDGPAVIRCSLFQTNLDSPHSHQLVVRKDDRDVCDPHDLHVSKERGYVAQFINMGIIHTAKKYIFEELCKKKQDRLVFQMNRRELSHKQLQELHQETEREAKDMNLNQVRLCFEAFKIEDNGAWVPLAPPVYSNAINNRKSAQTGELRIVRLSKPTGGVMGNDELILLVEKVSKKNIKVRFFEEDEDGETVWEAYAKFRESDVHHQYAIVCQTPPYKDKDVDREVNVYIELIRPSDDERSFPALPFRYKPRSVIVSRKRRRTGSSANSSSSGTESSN

[6] = target: T6, GST-Aq-NF-kB (Amphimedon queenslandica, UniProt A9Y5G7 2-389)
T6 sequence: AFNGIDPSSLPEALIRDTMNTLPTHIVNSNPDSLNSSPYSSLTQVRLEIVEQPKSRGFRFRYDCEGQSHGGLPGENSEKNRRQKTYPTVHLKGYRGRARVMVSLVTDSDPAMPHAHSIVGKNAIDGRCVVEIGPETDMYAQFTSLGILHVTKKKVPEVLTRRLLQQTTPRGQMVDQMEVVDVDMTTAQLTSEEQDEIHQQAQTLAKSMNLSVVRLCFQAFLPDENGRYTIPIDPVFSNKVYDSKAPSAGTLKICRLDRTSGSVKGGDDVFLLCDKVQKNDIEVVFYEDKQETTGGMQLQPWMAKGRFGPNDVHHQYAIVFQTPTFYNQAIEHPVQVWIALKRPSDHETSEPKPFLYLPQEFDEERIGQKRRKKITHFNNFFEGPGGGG

[7] = target: GST-Hu-p50 (Homo sapiens, UniProt P19838 7-356)
Sequence of GST-Hu-p50 (P19838 7-356): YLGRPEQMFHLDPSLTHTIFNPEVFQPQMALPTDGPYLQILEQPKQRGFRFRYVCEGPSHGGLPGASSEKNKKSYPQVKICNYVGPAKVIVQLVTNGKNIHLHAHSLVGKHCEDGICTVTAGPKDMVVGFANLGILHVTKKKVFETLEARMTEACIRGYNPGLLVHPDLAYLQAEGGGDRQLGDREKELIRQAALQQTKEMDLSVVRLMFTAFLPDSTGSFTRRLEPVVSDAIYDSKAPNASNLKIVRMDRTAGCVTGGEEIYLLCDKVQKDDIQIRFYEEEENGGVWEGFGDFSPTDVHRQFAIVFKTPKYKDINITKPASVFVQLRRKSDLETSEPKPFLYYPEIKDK

Sequence | binding signal [1] [z-score] | binding signal [2] [z-score] | binding signal [3] [z-score] | binding signal [4] [z-score] | binding signal [5] [z-score] | binding signal [6] [z-score] | binding signal [7] [z-score]
CCGATTAACATCAAGGGGAATTATGATGTTAATCGGGTCTTGATTCGCTTGACGCTGCTG | 7.82 | 10.5 | 11.4 | 6.37 | 7.09 | 7.24 | 7.43
CCGATTAACATCACCATTTCCCCTGATGTTAATCGGGTCTTGATTCGCTTGACGCTGCTG | 5.75 | 6.95 | 9.62 | 6.17 | 2.11 | 4.32 | 5.3
CCGATTAACATCAGAAAAGTCCCTGATGTTAATCGGGTCTTGATTCGCTTGACGCTGCTG | 7.92 | 10.1 | 9.94 | 1.28 | 8.36 | 8.15 | 6.91
CCGATTAACATCAGGAATATCCCTGATGTTAATCGGGTCTTGATTCGCTTGACGCTGCTG | 2.84 | 3.66 | 2.12 | 1.54 | 2.78 | 6.03 | 3.26
CCGATTAACATCAGGGGACTTACTGATGTTAATCGGGTCTTGATTCGCTTGACGCTGCTG | 5.97 | 5.56 | 5.43 | 2.17 | 8.32 | 5.66 | 5.68
CCGATTAACATCAAAATCCCCCCTGATGTTAATCGGGTCTTGATTCGCTTGACGCTGCTG | 10.4 | 9.21 | 10.9 | 8.91 | 9.53 | 8.11 | 7.61
CCGATTAACATCAGGGTTTTACCTGATGTTAATCGGGTCTTGATTCGCTTGACGCTGCTG | 2.62 | 3.71 | 4.37 | 2.01 | 6.46 | 6.12 | 3.39
CCGATTAACATCAGGGGATTCTATGATGTTAATCGGGTCTTGATTCGCTTGACGCTGCTG | 8.9 | 9.25 | 11.1 | 3.26 | 7.72 | 6.2 | 6.98
CCGATTAACATCAAGATTCCCCCTGATGTTAATCGGGTCTTGATTCGCTTGACGCTGCTG | 8.66 | 9.42 | 10.6 | 9.18 | 7.1 | 7.31 | 7.32
CCGATTAACATCAGAAAACCCCCTGATGTTAATCGGGTCTTGATTCGCTTGACGCTGCTG | 10.8 | 10 | 11 | 4.05 | 10 | 8.84 | 8.24
CCGATTAACATCAGGGGAATTCATGATGTTAATCGGGTCTTGATTCGCTTGACGCTGCTG | 9.45 | 10.8 | 10.8 | 6.94 | 7.6 | 7.5 | 6.83
CCGATTAACATCACGTACTCCCCTGATGTTAATCGGGTCTTGATTCGCTTGACGCTGCTG | 4.07 | 2.77 | 3.43 | 2.99 | 4 | 2.92 | 2.83
CCGATTAACATCAGAGAACCCCCTGATGTTAATCGGGTCTTGATTCGCTTGACGCTGCTG | 7.89 | 6.19 | 6.92 | 2.09 | 7.55 | 6.18 | 6.47
CCGATTAACATCAAATTCCCCCCTGATGTTAATCGGGTCTTGATTCGCTTGACGCTGCTG | 8.5 | 8.77 | 8.88 | 10.1 | 8.4 | 7.65 | 6.85
CCGATTAACATCAAAGAACCCCCTGATGTTAATCGGGTCTTGATTCGCTTGACGCTGCTG | 8 | 6.95 | 7.44 | 3.51 | 8.69 | 6.42 | 6.47
CCGATTAACATCAGGGTAATACCTGATGTTAATCGGGTCTTGATTCGCTTGACGCTGCTG | 4.26 | 5.72 | 3.69 | 2.23 | 3.92 | 7.45 | 2.82
CCGATTAACATCAAGAACCCCCGTGATGTTAATCGGGTCTTGATTCGCTTGACGCTGCTG | 6.68 | 4.55 | 5.31 | 3.25 | 8.39 | 5.21 | 5.41
CCGATTAACATCAGAGATTTCCCTGATGTTAATCGGGTCTTGATTCGCTTGACGCTGCTG | 3.94 | 5.69 | 6.13 | 3.92 | 2.1 | 5.48 | 4.51
CCGATTAACATCAGATTCCCCCCTGATGTTAATCGGGTCTTGATTCGCTTGACGCTGCTG | 8.5 | 7.01 | 8.24 | 10 | 6.72 | 6.38 | 7.1
